The values below come from PubChem BioAssay (NCATS).

Inconclusive results are not listed. Activity calls are given as the source filed them. Calls follow the shape of the dose curve; as a rule, active = well fitted cell-killing curve with a large enough effect; inconclusive = small, poorly fitted or top-dose-only effect, or effect the other way; inactive = no such curve, though single readings can be large or run the other way.
Potency is read from the fitted curve at half-maximal effect.

The nature of this assay: Viability qHTS for spleen associated tyrosine kinase inhibitor (SYKi) drug resistant MV4-11 cells (AID 1963824). Also: nearly all actives have a fitted effect of over 35% in size. The settings on record: SYKi-resistant MV4-11 viability, CellTiter-Glo, 72 h; series mostly up to 45 µM; viability, % of control: at the top concentration. An outline of the steps: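 CellTiter-Glo luminescence, read 10 min after reagent addition, reports viability after a 72 hr compound exposure. Cells are an MV4-11 line made resistant to SYK inhibition, seeded at 500 per well onto compound-containing plates.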
For orientation: qHTS replaces the single test concentration by a dilution series.
`CC(=O)c1ccc2c(c1)N(CCCN1CCC(CCO)CC1)c1ccccc1S2`: the Potency was 18800 nM (active).

With `C/C(=C\C=C\C(C)C1CCC2(C)C3CCC4C(C)(C)C(=O)CCC45CC35CCC12C)C(=O)O` (stereo unspecified), the Potency is 6320 nM (active).

For `C[C@@H]1O[C@@H](O[C@H]2[C@H](O)[C@@H](O[C@@H]3O[C@H](CO)[C@H](O)[C@H](O)[C@H]3O)[C@H](O[C@H]3CC[C@@]4(C)C(CC[C@]5(C)C4CC=C4[C@@H]6CC(C)(C)CC[C@]6(C(=O)O[C@@H]6O[C@H](CO)[C@@H](O)[C@H](O)[C@H]6O)CC[C@]45C)C3(C)C)O[C@@H]2C(=O)O)[C@H](O)[C@H](O)[C@H]1O` (stereo partly specified), the viability, % of control was 90.8% [at 9.25 µM] (inactive).

With `CC(=O)NCCc1c[nH]c2ccc(O)cc12`, the “viability, % of control” value is 74.5% (inactive).

As for `CC(C)C(C(=O)N1CCCC1C(=O)O)N(C)C(=O)C(O)Cc1ccccc1` (stereo unspecified), the “viability, % of control” value was 81.9% (inactive).

On to `O=C(/C=C/c1ccccc1)OC[C@]12O[C@H]1[C@@H](O)[C@@H]1C=CO[C@@H](O[C@@H]3O[C@H](CO)[C@@H](O)[C@H](O)[C@H]3O)[C@@H]12`, for which the “viability, % of control” value is 91.5% [at 17.3 µM] (inactive).

Take `CC1(C)S[C@@H]2[C@H](NC(=O)[C@H](N)c3ccc(O)cc3)C(=O)N2[C@H]1C(=O)O`: the “viability, % of control” value is 92.1% (inactive).

Regarding `CC(C)C(=O)O[C@@H]1[C@@H](O)[C@@H](O[C@H]2O[C@H](CO)[C@@H](O)[C@H](O)[C@H]2O)O[C@H](CO)[C@H]1O`, the “viability, % of control” value was 119% [at 17.3 µM] (inactive).

Consider `CCCCN1CCCC[C@H]1C(=O)Nc1c(C)cccc1C`, for which the Potency result is “inactive”.

With `CC(C)C(C)C(O)C1CC23CC(=O)C4(O)C(=C2CCC3C1C)C=CC1(O)CC(O)CCC14C` (stereo unspecified), the Potency is 7090 nM (active).

Regarding `O=C1NC(=O)/C(=C\c2ccc3nccc(-c4ccncc4)c3c2)S1`, the Potency is 517 nM (active).

For `C#CCN(Cc1cc2c(=O)n(C)c(CN3CCN(C)CC3)nc2cc1Cl)c1ccc(C(=O)NCc2cccnc2)cc1`, the “viability, % of control” value was 2.34% (inactive).

With `COc1c(C)cnc(Cn2cc(C#CCC(C)(C)O)c3c(Cl)nc(N)nc32)c1C`, the Potency was 20.6 nM (active).

`CC1(C)[C@@H](O)CC[C@]2(C)[C@H]3CC=C4[C@@H]5C[C@](C)(C(=O)O)CC[C@]5(C)CC[C@@]4(C)[C@]3(C)CC[C@@H]12`: the “viability, % of control” value was 121% (inactive).

As for `Nc1cc(C(F)(F)F)ccc1S`, the Potency was 23700 nM (active).

On to `O=C(NC(NC(=S)Nc1ccc(F)c([N+](=O)[O-])c1)C(Cl)(Cl)Cl)C(c1ccccc1)c1ccccc1` (stereo unspecified), for which the Potency is 3260 nM (active).

`CC1(C)CCC2(C(=O)OC3OCC(O)C(O)C3O)CCC3(C)C(=CCC4C5(C)CC(O)C(OC6OC(COC7OCC(O)C(O)C7O)C(O)C(O)C6O)C(C)(C)C5CCC43C)C2C1` (stereo unspecified): the viability, % of control is 78.5% [at 9.25 µM] (inactive).

For `O=C(O[C@H]1[C@@H]2C=CO[C@@H](O[C@@H]3O[C@H](CO)[C@@H](O)[C@H](O)[C@H]3O)[C@@H]2[C@@]2(CO)O[C@@H]12)c1ccc(O)cc1`, the “viability, % of control” value is 93.9% [at 17.3 µM] (inactive).

For the compound `NC(=O)C1=C(O)[C@@]2(O)C(=O)C3=C(O)c4c(O)cccc4C[C@H]3C[C@H]2CC1=O`, the Potency was 2630 nM (active).

For `Oc1cccc(Nc2ncnc3sc4c(c23)CCCC4)c1`, the Potency was 5800 nM (active).

`CCOc1ccc(-c2cc(NC(=O)c3c(F)cccc3F)c(C(=O)O)s2)cc1`: the “viability, % of control” value is 25.1% (inactive).

In the case of `C=C1C(=O)O[C@H]2C1CCC(C)=C1C(=O)C=C(C)[C@@]12O` (stereo partly specified), the Potency was 8200 nM (active).

On to `Nc1nc(Cl)nc2c1ncn2C1OC(CO)C(O)C1F` (stereo unspecified), for which the Potency is 130 nM (active).

On to `Nc1ncnc2c1nc(Cl)n2C1O[C@H](CO)[C@@H](O)[C@H]1O` (stereo partly specified), for which the Potency was 146 nM (active).

With `CC(C)(O)C1CC=C(C(=O)OCC2OC(Oc3c(O)cc(C(=O)O)cc3O)C(O)C(O)C2O)CC1` (stereo unspecified), the “viability, % of control” value is 104% [at 17.3 µM] (inactive).

Take `COc1cc(/C=C/C(=O)O[C@H]2[C@H](O)[C@@H](CO)O[C@@]2(CO)O[C@H]2O[C@H](COC(=O)c3ccc(O)cc3)[C@@H](O)[C@H](O)[C@H]2O)cc(OC)c1OC`: the “viability, % of control” value was 75.9% [at 17.3 µM] (inactive).

Consider `CN1c2ccccc2C(=O)N2CCC3c4ccccc4NC3C21` (stereo unspecified), for which the Potency was 1800 nM (active).

`CC(C)OC(=O)OCOP(=O)(COC(C)Cn1cnc2c(N)ncnc21)OCOC(=O)OC(C)C` (stereo unspecified): the Potency was 2060 nM (active).

Take `CC1(C)C2CCC(CO[C@@H]3O[C@H](CO[C@@H]4OC[C@](O)(CO)[C@H]4O)[C@@H](O)[C@H](O)[C@H]3O)C1C2` (stereo partly specified): the “viability, % of control” value is 97.3% [at 17.3 µM] (inactive).

`CC1=C(C)C(=O)OC(C(C)C2CCC3C4C5OC5C5(O)CC(OC6OC(CO)C(OC7OC(C)C(O)C(O)C7O)C(O)C6O)CC(O)C5(C)C4CCC23C)C1` (stereo unspecified): the “viability, % of control” value was 90% [at 17.3 µM] (inactive).

As to `CSCC[C@H](NC(=O)[C@H](CCSC)NC(=O)CNC(=O)[C@H](Cc1ccc(O)cc1)NC(=O)[C@H](Cc1ccccc1)NC(=O)[C@H](CCCN=C(N)N)NC(=O)[C@H](CC(=O)O)NC(=O)[C@@H]1CCCN1C(=O)[C@H](CC(=O)O)NC(=O)[C@@H]1CCCN1C(=O)[C@@H]1CCCN1C(=O)[C@@H](N)CC(=O)O)C(N)=O`, the “viability, % of control” value is 105% [at 17.3 µM] (inactive).
